Test results reported in PubChem BioAssay AID588773 (The Scripps Research Institute Molecular Screening Center, 2011).

assay: pPAFAH inhibition and serine hydrolase selectivity, late-stage follow-up, selectivity assay for pPAFAH inhibitor project, biochemical, gel-based, FP-Rh fluorescence, mouse, HTS hit compounds (AID 588773); conditions: gel-based competitive ABPP, proteome, MW 30 kDa protein, at 10 µM, stronger effect = higher value;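 active means inhibition of plasma PAF acetylhydrolase at a set limit or more at 0.1 µM, with tenfold selectivity over all off-targets; inactive means inhibition below the limit or weaker selectivity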

inhibition, inactive:
O=C(Oc1nsnc1N1CCOCC1)N1CCOCC1 35%
CCCCOC(=O)c1ccc(OC(=O)N2CCOCC2)cc1 14%
O=C(CCCSc1ccc(Cl)cc1)Nc1cc(S(=O)(=O)N2CCOCC2)ccc1O 19%
O=C(Oc1ccc(-c2ccccc2)cc1)N1CCOCC1 44%
O=C(Oc1ccc(Oc2ccccc2)cc1)N1CCC(O)CC1 5%
O=C(Oc1ccc(-c2ccccc2)cc1)N1CCCCC1 69%
O=C(/C=C/c1cccs1)c1cc(Br)ccc1OC(=O)N1CCOCC1 19%
